Laboratory results: PubChem BioAssay (NCATS)
Results filed as inconclusive are left out. Calls of active or inactive are those of the source. Unless noted, the call rests on the fitted dose curve; in most records, active means well fitted curve in the direction sought with a large enough effect; inconclusive means small, poorly fitted or top-dose-only effect, or another doubt; inactive means no such curve, though single readings can be large; an effect the other way counts as inactive or inconclusive.

Assays:
[1] = qHTS assay for measurement of the activity of small molecule inhibitors on Zika virus induced Caspase-3 activity in human iPSC derived neural progenitor cells (hNPCs) (AID 1224857); conditions: hNPCs ZIKV-induced caspase-3/7, Caspase-Glo luminescence, 6 h; series mostly up to 45.7 µM; further: nearly all actives have a fitted effect of over 65% in size
Procedure, shortened: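 Quantitative HTS format: human iPSC neural progenitors, 1 h compound pretreatment, ZIKV 2 FFU/cell for 6 h at 37 C. Percent inhibition derived from luminescent caspase-3/7 signal between uninfected and infected controls.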

[2] = qHTS assay for measurement of the activity of small molecule inhibitors on Zika virus induced Caspase-3 activity in human astrocytoma cells (AID 1224859); conditions: SNB-19 ZIKV-induced caspase-3/7, luminescence, 6 h; series mostly up to 45.7 µM
Procedure, shortened: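 Readout is luminescence from Caspase-Glo 3/7 added after a 6 h ZIKV infection (2 FFU/cell) of compound-pretreated (1 h) SNB-19 cells; data expressed as % inhibition versus uninfected and infected wells.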

[3] = qHTS assay to identify small molecule inhibitors of chordoma cells - UCH-1 (AID 1259355); conditions: UCH-1 chordoma viability, CellTiter-Glo, 48 h, combination, with auranofin plus four topoisomerase inhibitors; series mostly up to 46.1 µM; further: nearly all actives have a fitted effect of over 55% in size; further: potency means the concentration at half of the fitted maximal effect
Procedure, shortened: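 Cells (800/well) were seeded and left overnight at 37 C, 5% CO2, then treated with drugs at 15 concentrations plus a combination mix of auranofin, camptothecin, doxorubicin, rubitecan and topotecan. Viability after 48hr was read by CellTiter-Glo luminescence.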

[4] = qHTS assay to identify small molecule inhibitors of chordoma cells - UCH-2 (AID 1259356); conditions: UCH-2 chordoma viability, CellTiter-Glo ATP luminescence, 48 h; series mostly up to 46.1 µM; further: potency means the concentration at half of the fitted maximal effect
[5] = P-glycoprotein substrates identified in KB-8-5-11 adenocarcinoma cell line, qHTS therapeutic library screen (AID 1346987); conditions: KB-8-5-11 (P-gp overexpressing) viability, CellTiter-Glo, 72 h; series mostly up to 44.5 µM; further: nearly all actives have a fitted effect of over 65% in size; further: potency means the concentration at half of the fitted maximal effect
Procedure, shortened: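 P-gp-mediated resistance screen: KB-8-5-11 cells treated 72 h with compounds in dose-response. CellTiter-Glo viability.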

[6] = Natriuretic polypeptide receptor (hNpr1) antagonism - Pilot counterscreen GloSensor control cell line (AID 1347045; calls by dose curve; further: potency means the concentration at half of the fitted maximal effect); conditions: HEK293 cGMP GloSensor cells, SNP-stimulated luminescence, 20 min; series mostly up to 38.3 µM
Procedure, shortened: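 This counterscreen uses HEK293 cells expressing the GIP/pGS-40F cGMP biosensor. Compound-treated cells are challenged with 50 uM sodium nitroprusside, and the luciferase signal is compared before and after stimulation.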

[7] = target: Atrial natriuretic peptide receptor 1 (Homo sapiens) (UniProt P16066); assay: Natriuretic polypeptide receptor (hNpr1) antagonism - Pilot screen (AID 1347049; calls by dose curve;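 further: agonist-evoked cGMP luminescence read 20 min after hNppA addition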); conditions: hNpr1 cells, antagonist mode cGMP read-out; series mostly up to 57.5 µM
Chain of Atrial natriuretic peptide receptor 1 (Homo sapiens) (P16066 whole entry, looked up): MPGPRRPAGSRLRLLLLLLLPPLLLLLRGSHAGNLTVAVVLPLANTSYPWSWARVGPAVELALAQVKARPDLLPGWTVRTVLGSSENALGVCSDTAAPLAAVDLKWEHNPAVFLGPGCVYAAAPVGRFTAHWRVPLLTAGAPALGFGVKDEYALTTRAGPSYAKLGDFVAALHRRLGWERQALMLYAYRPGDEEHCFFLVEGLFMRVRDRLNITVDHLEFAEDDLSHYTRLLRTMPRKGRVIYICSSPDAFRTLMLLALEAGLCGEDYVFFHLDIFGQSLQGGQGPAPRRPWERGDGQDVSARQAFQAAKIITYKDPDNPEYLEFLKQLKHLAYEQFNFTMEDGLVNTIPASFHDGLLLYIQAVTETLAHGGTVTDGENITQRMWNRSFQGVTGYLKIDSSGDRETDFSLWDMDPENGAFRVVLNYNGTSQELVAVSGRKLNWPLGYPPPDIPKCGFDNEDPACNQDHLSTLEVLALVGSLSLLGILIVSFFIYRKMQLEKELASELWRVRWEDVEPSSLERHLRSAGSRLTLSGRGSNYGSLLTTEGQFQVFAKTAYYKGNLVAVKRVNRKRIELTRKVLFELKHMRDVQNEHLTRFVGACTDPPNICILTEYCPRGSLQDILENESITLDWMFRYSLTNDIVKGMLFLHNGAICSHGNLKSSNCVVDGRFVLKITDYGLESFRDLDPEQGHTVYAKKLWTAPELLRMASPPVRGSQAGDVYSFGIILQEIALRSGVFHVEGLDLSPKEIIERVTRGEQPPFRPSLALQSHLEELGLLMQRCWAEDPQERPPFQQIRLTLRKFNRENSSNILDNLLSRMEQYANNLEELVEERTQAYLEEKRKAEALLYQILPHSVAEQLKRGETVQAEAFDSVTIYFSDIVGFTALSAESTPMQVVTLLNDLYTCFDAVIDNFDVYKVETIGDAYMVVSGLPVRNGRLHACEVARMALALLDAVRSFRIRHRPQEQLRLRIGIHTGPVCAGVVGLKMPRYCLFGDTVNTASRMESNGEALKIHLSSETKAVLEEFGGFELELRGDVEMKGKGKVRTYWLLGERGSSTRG
Procedure, shortened: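 HEK293 cells expressing hNpr1 and GloSensor cGMP luciferase, 1500/well, loaded with 2% GloSensor reagent 2 h, compound 30 min at room temperature; luminescence read before and 20 min after 0.1 nM hNppA stimulation.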

[8] = target: Atrial natriuretic peptide receptor 2 (Homo sapiens) (UniProt P20594); assay: Natriuretic polypeptide receptor (hNpr2) antagonism - Pilot subtype selectivity assay (AID 1347050; calls by dose curve); conditions: NPR2-expressing cells, cGMP antagonist-mode read-out; series mostly up to 38.3 µM
Chain of Atrial natriuretic peptide receptor 2 (Homo sapiens) (P20594 whole entry, looked up): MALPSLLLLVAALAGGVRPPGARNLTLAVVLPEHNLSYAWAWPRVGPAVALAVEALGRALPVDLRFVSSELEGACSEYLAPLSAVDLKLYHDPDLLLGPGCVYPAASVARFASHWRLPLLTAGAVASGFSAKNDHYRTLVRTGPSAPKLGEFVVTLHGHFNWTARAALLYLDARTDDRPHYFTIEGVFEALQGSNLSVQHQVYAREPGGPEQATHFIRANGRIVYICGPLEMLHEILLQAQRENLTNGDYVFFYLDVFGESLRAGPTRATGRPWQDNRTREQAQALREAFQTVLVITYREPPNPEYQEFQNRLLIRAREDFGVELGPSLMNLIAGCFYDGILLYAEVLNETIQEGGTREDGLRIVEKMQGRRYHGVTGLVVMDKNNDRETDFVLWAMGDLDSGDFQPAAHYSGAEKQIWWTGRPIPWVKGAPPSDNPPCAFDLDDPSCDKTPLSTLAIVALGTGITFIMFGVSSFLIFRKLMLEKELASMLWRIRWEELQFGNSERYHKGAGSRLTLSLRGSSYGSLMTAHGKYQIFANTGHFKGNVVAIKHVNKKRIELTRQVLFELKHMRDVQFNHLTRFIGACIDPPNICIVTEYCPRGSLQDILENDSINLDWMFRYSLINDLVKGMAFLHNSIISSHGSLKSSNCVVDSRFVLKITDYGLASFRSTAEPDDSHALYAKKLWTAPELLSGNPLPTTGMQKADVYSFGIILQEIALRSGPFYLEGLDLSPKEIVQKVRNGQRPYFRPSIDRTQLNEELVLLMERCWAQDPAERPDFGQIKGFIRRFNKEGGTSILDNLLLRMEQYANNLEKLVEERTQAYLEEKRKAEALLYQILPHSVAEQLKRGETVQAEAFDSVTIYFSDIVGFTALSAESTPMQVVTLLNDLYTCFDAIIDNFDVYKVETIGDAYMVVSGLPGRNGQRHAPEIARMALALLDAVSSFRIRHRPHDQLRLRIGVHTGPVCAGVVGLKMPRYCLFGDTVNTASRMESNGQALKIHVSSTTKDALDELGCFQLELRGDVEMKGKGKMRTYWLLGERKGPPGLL
Procedure, shortened: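 HEK293 cells expressing hNpr2 and a GloSensor cGMP luciferase sensor, 1500/well, preloaded 2 h with 2% GloSensor reagent, compound 30 min, then 1 nM hNppC for 20 min. Antagonism from luminescence after versus baseline pre-read; LOPAC in 1:5 titrations.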

[9] = NS1 protein of Zika virus - qHTS assay to identify small molecule inhibitors in human HEK 293 cells (AID 1347053); conditions: HEK293 ZIKV MR766 infection, NS1 TR-FRET, 24 h; series mostly up to 46.1 µM; further: nearly all actives have a fitted effect of over 55% in size
Procedure, shortened: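 HEK 293; 20 h pre-culture, 37 C/5% CO2; cpd 1 h pre-infection; ZIKV MR766, MOI = 0.5, 24 h, 37 C; TR-FRET NS1 readout (two anti-NS1 Abs); norm. to no-virus vs infected.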

[10] = target: T1, Tyrosine-protein phosphatase non-receptor type substrate 1 (Homo sapiens) + Leukocyte surface antigen CD47 (Homo sapiens) (UniProt P78324+Q08722); assay: CD47-SIRPalpha protein protein interaction - LANCE assay qHTS validation (AID 1347057; active means well fitted curve in the direction sought with a large enough effect in the signal ratio, with a control signal flat, not every such curve was filed as active; the % refers to the signal ratio); conditions: Recombinant CD47-His / biotin-SIRPalpha, TR-FRET ratio; series mostly up to 38.3 µM
T1 sequence (P78324 whole entry, looked up): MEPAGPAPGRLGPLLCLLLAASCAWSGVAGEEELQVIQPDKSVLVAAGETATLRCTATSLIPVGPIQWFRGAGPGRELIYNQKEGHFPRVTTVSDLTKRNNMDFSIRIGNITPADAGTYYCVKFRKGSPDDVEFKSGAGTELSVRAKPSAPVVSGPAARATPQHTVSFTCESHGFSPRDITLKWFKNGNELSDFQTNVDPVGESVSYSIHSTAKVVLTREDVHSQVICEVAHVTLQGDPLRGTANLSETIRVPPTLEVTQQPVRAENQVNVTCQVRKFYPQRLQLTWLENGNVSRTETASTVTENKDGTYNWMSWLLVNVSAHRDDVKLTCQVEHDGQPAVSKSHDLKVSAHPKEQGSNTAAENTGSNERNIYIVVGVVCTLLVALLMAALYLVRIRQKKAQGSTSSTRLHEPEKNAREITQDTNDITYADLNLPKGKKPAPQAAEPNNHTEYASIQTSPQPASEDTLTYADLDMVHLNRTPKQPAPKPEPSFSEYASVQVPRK
T1 sequence (Q08722 whole entry, looked up): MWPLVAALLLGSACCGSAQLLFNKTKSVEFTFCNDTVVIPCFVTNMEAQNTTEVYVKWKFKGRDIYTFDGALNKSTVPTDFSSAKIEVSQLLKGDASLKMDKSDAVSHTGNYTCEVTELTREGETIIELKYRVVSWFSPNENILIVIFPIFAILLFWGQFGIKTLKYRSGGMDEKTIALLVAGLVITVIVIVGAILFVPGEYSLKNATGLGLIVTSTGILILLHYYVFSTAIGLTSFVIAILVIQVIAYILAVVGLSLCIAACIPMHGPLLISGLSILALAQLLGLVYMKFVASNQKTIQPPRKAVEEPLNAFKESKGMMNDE
Procedure, shortened: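 First, His-tagged CD47 and Eu-labelled anti-His antibody met the compound for 30 min; next, site-specifically biotinylated SIRPalpha was added for 30 min; finally streptavidin-APC was added before reading the TR-FRET ratio.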

[11] = target: T1, Tyrosine-protein phosphatase non-receptor type substrate 1 (Homo sapiens) + Leukocyte surface antigen CD47 (Homo sapiens); assay: CD47-SIRPalpha protein protein interaction - HTRF assay qHTS validation (AID 1347058; active means well fitted curve in the direction sought with a large enough effect in the signal ratio, not every such curve was filed as active; the % refers to the signal ratio;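 further: recombinant soluble extracellular CD47 with His tag and biotinylated SIRPalpha domains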); conditions: TR-FRET HTRF CD47-His / biotin-SIRPalpha binding, ratio 665/615; series mostly up to 38.3 µM
Procedure, shortened: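 TR-FRET read (Ch1/Ch2 ratio) of soluble extracellular CD47 and Avi-biotinylated SIRPalpha domains in PBS pH 7.4 with 0.05% IGEPAL; 7-point compound titration. Sequential 30 min room-temperature steps; non-biotinylated SIRPalpha as control inhibitor.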

[12] = target: T1, Tyrosine-protein phosphatase non-receptor type substrate 1 (Homo sapiens) + Leukocyte surface antigen CD47 (Homo sapiens); assay: CD47-SIRPalpha protein protein interaction - Alpha assay qHTS validation (AID 1347059); conditions: AlphaScreen CD47-His/biotin-SIRPalpha binding, LOPAC; series mostly up to 38.3 µM;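 further: bead proximity luminescence from CD47 binding SIRPalpha after compound preincubation with SIRPalpha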
Procedure, shortened: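 Biotinylated Avi-tagged SIRPalpha (25 nM) preincubated 30 min with compound, then His-tagged CD47 (12.5 nM) added 30 min; AlphaScreen with Ni-NTA acceptor and streptavidin donor beads. PBS pH 7.4, 0.05% IGEPAL, room temperature; 7-point titrations.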

[13] = target: Parathyroid hormone/parathyroid hormone-related peptide receptor (Homo sapiens) (UniProt Q03431); assay: qHTS for PTHR1 Agonists: Optimization Screen against the NCGC LOPAC library (AID 1347079); conditions: HEK293 GP2 PTHR1 GloSensor cAMP luminescence, 1 h; series mostly up to 57.1 µM;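 further: GloSensor cAMP luminescence in HEK-293 GP2 cells expressing human PTHR1 with IBMX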
Chain of Parathyroid hormone/parathyroid hormone-related peptide receptor (Homo sapiens) (Q03431 whole entry, looked up): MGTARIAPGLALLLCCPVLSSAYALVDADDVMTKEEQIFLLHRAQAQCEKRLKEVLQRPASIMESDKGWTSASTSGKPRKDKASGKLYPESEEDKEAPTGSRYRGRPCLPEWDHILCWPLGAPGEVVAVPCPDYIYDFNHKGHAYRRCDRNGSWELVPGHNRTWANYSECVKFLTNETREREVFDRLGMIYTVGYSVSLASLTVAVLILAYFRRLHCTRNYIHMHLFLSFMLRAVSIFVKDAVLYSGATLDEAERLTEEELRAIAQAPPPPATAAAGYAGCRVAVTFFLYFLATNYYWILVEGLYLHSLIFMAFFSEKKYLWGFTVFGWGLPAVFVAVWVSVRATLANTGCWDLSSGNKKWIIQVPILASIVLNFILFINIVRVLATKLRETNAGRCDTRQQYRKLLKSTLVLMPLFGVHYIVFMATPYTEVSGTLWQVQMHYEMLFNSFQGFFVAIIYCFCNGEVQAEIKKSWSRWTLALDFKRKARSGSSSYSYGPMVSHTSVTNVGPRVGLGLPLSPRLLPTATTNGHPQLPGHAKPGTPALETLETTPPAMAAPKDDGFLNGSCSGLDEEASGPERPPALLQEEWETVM
Procedure, shortened: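 Compounds were tested across a qHTS titration. PTHR1-expressing GP2 cells report cAMP rises via GloSensor luminescence after 1 hr compound exposure at 37C with IBMX present.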

[14] = qHTS of pediatric cancer cell lines to identify multiple opportunities for drug repurposing: Primary screen for TC32 cells (AID 1347089); conditions: TC32 Ewing sarcoma viability, CellTiter-Glo luminescence, 48 h; series mostly up to 45.8 µM; further: nearly all actives have a fitted effect of over 60% in size
Procedure, shortened: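 Luminescent ATP read-out (CellTiter-Glo) of metabolically active TC32 cells after 48 h exposure. Concentration-response curves came from 11-point (MIPE, 0.78 nM–46 µM) or 8-point (NPC, 0.59 nM–46 µM) primary titrations; follow-up used 11 points.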

[15] = qHTS of pediatric cancer cell lines to identify multiple opportunities for drug repurposing: Primary screen for DAOY cells (AID 1347090); conditions: DAOY medulloblastoma viability, CellTiter-Glo luminescence, 48 h; series mostly up to 46 µM; further: nearly all actives have a fitted effect of over 55% in size
Procedure, shortened: (§1)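 Viability measured as metabolically active cells via CellTiter-Glo luminescence following 48 hours of compound exposure, 11-point dilutions in confirmatory testing. 500-1,000 cells/well plated 5 hours before dosing; controls were DMSO and 2.3 µM bortezomib.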

[16] = qHTS of pediatric cancer cell lines to identify multiple opportunities for drug repurposing: Primary screen for SJ-GBM2 cells (AID 1347091); conditions: SJ-GBM2 viability, CellTiter-Glo luminescence, 48 h; series mostly up to 46 µM
Procedure, shortened: as §1

[17] = P-glycoprotein substrates identified in KB-3-1 adenocarcinoma cell line, qHTS therapeutic library screen (AID 1346986); conditions: KB-3-1 parental cells viability, CellTiter-Glo, 72 h; series mostly up to 44.5 µM; further: nearly all actives have a fitted effect of over 60% in size
Procedure, shortened: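 Compounds were tested in dose-response against KB-3-1 and KB-8-5-11 cells at 37 degree C for 72 h, and viability was measured by luminescence. AC50 values came from curve fitting with class-based activity calls.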

Measured: Potency

COc1ccc([C@@H]2Sc3ccccc3N(CCN(C)C)C(=O)[C@@H]2OC(C)=O)cc1
active: [5] 20.6 µM
not listed: [17]
inactive: all other assays above

Cc1ccc(Cl)c(Nc2ccccc2C(=O)O)c1Cl
not listed: [11] | [15] | [16] | [17]
inactive: all other assays above

CCN(CC)CC(=O)Nc1c(C)cccc1C
not listed: [13] | [17]
inactive: all other assays above

CNC1(C)C2CCC(C2)C1(C)C (configuration not stated)
not listed: [6] | [17]
inactive: all other assays above

C[N+](C)(C)CCOC(N)=O
not listed: [6] | [17]
inactive: all other assays above

C=CCc1ccccc1OCC(O)CNC(C)C (configuration not stated)
not listed: [13] | [17]
inactive: all other assays above

CCCN1C[C@H](CSC)C[C@@H]2c3cccc4[nH]cc(c34)C[C@H]21
inactive: all assays above

Nc1c2c(nc3ccccc13)CCCC2O (configuration not stated)
not listed: [6] | [17]
inactive: all other assays above

COCC(=O)O[C@]1(CCN(C)CCCc2nc3ccccc3[nH]2)CCc2cc(F)ccc2[C@@H]1C(C)C
active: [3] 31.6 µM | [4] 14.6 µM | [5] 2.31 µM | [6] 26.1 µM
not listed: [8] | [13] | [14] | [16] | [17]
inactive: all other assays above

CC(C)[N+](C)(CCOC(=O)C1c2ccccc2Oc2ccccc21)C(C)C
not listed: [17]
inactive: all other assays above

CC(=O)Nc1nnc(S(N)(=O)=O)s1
not listed: [13] | [17]
inactive: all other assays above

CC(=O)OCC1=C(C(=O)O)N2C(=O)[C@@H](NC(=O)Cc3cccs3)[C@H]2SC1
not listed: [13] | [17]
inactive: all other assays above

C[C@H](CS)C(=O)N1CCC[C@H]1C(=O)O
not listed: [17]
inactive: all other assays above

NS(=O)(=O)c1cc2c(cc1Cl)NC(C1CC3C=CC1C3)NS2(=O)=O (configuration not stated)
not listed: [11] | [17]
inactive: all other assays above

O=C1CC2(CCCC2)CC(=O)N1CCCCN1CCN(c2ncccn2)CC1
active: [5] 9.2 µM
not listed: [17]
inactive: all other assays above

CO[C@@]1(NC(=O)CSCC#N)C(=O)N2C(C(=O)O)=C(CSc3nnnn3C)CS[C@@H]21
not listed: [17]
inactive: all other assays above
